Our source for the outcome and AC50 values is PubChem BioAssay (EPA / NIEHS).

Active and inactive are the calls of the source. Rule for the calls: active = hit-call score of the fitted dose curve at least 0.9, where 1 is the maximum; inactive = score below 0.9.

Conditions in all cases: mRNA level, 48 h; actives raise or lower the signal
Read-out in assay [1]: Cyclin Dependent Kinase Inhibitor 1A (CDKN1A), CDKN1A (gene 1026)
Briefly: LTEA_HepaRG_CDKN1A: Life Technologies and Expression Analysis (LTEA) Assay for Cyclin Dependent Kinase Inhibitor 1A (CDKN1A) using HepaRG (AID 2283450). In a few lines:
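HepaRG, 48 h dosing, 8-pt half-log series from 100 uM top, 0.5% DMSO vehicle, duplicates. Readout: TaqMan qRT-PCR of CDKN1A transcript, housekeeping-normalized (ACTB, GAPDH, POLR2A). Up/down curve fit relative to DMSO.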

Read-out in assay [2]: Cyclin D1 (CCND1), CCND1 (gene 595)
Description: LTEA_HepaRG_CCND1: Life Technologies and Expression Analysis (LTEA) Assay for Cyclin D1 (CCND1) using HepaRG (AID 2283451). The procedure, abridged:
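qRT-PCR (Fluidigm 96.96 array) read-out of transcript level, housekeeping-normalized (ACTB/GAPDH/POLR2A). HepaRG cells, 48 h chemical exposure, 8-point half-log series from 100 uM, 0.5% DMSO vehicle; gain or loss relative to DMSO baseline.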

Read-out in assay [3]: catalase (CAT), CAT (gene 847)
Description: LTEA_HepaRG_CAT: Life Technologies and Expression Analysis (LTEA) Assay for catalase (CAT) using HepaRG (AID 2283452). In a few lines:
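Expression of CAT was quantified by TaqMan qRT-PCR with ACTB/GAPDH/POLR2A normalization after 48 h chemical exposure of HepaRG. Eight-point half-log series, top 100 uM, in 0.5% DMSO; gain or loss fitted against vehicle.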

Read-out in assay [4]: flavin-containing dimethylaniline monooxygenases 3 (FMO3), FMO3 (gene 2328)
Description: LTEA_HepaRG_FMO3: Life Technologies and Expression Analysis (LTEA) Assay for flavin-containing dimethylaniline monooxygenases 3 (FMO3) using HepaRG (AID 2283453). In a few lines:
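Eight-point concentration-response in serum-free HepaRG cultures (top 100 uM, 0.5% DMSO, 48 h). Read-out: FMO3 mRNA level normalized to three endogenous control genes, fitted bidirectionally versus vehicle.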

Read-out in assay [5]: Cytochrome P450 (CYP1A1), CYP1A1 (gene 1543)
Description: LTEA_HepaRG_CYP1A1: Life Technologies and Expression Analysis (LTEA) Assay for Cytochrome P450 (CYP1A1) using HepaRG (AID 2283454). The procedure, abridged:
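qRT-PCR read-out: CYP1A1 transcript normalized to three housekeeping genes, fitted bidirectionally against 0.5% DMSO vehicle baseline. Human HepaRG cells, 48 h chemical exposure, 8-point half-log series topping at 100 uM.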

Read-out in assay [6]: CFLAR gene, CFLAR (gene 8837)
Description: LTEA_HepaRG_CFLAR: Life Technologies and Expression Analysis (LTEA) Assay for CFLAR gene using HepaRG (AID 2283455). The procedure, abridged:
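Transcript level by qRT-PCR (normalized to ACTB, GAPDH and POLR2A) after 48 h chemical exposure of HepaRG cells, top concentration 100 uM with half-log steps, 0.5% DMSO vehicle, duplicates; fitted bidirectionally against DMSO baseline.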

Read-out in assay [7]: Forkhead box O1 (FOXO1), FOXO1 (gene 2308)
Briefly: LTEA_HepaRG_FOXO1: Life Technologies and Expression Analysis (LTEA) Assay for Forkhead box O1 (FOXO1) using HepaRG (AID 2283456). The procedure, abridged:
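FOXO1 transcript quantified by qRT-PCR after 48 h chemical exposure (top 100 uM, half-log steps, 0.5% DMSO) of HepaRG cells, housekeeping-normalized (ACTB/GAPDH/POLR2A). Changes fitted in both directions relative to vehicle.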

Read-out in assay [8]: growth arrest and DNA damage 45 (GADD45A), GADD45A (gene 1647)
Briefly: LTEA_HepaRG_GADD45A: Life Technologies and Expression Analysis (LTEA) Assay for growth arrest and DNA damage 45 (GADD45A) using HepaRG (AID 2283458). In a few lines:
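HepaRG, 48 h exposure, 8 conc. (top 100 uM, half-log steps), 0.5% DMSO vehicle, duplicates. Read-out: qRT-PCR mRNA level, housekeeping-normalized (ACTB/GAPDH/POLR2A). Curves fit bidirectionally vs DMSO baseline.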

Read-out in assay [9]: ABC Transporter (ABCB1), ABCB1 (gene 5243)
Description: LTEA_HepaRG_ABCB1: Life Technologies and Expression Analysis (LTEA) Assay for ABC Transporter (ABCB1) using HepaRG (AID 2283460). In a few lines:
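ABCB1 transcript level measured by TaqMan qRT-PCR against three housekeeping genes after 48 h chemical exposure of differentiated HepaRG cells. Top concentration 100 uM, half-log steps, eight points, 0.5% DMSO vehicle; bidirectional fit relative to DMSO.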

Read-out in assay [10]: ABC Transporter (ABCB11), ABCB11 (gene 8647)
Briefly: LTEA_HepaRG_ABCB11: Life Technologies and Expression Analysis (LTEA) Assay for ABC Transporter (ABCB11) using HepaRG (AID 2283463). The procedure, abridged: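 ABCB11 transcript levels quantified by TaqMan qRT-PCR against three housekeeping genes after 48 h chemical exposure of HepaRG cultures. Concentrations up to 100 uM in half-log steps, 0.5% DMSO vehicle; both induction and suppression scored.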

Read-out in assay [11]: ABC Transporter (ABCC2), ABCC2 (gene 1244)
Briefly: LTEA_HepaRG_ABCC2: Life Technologies and Expression Analysis (LTEA) Assay for ABC Transporter (ABCC2) using HepaRG (AID 2283464). The procedure, abridged:
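qRT-PCR (TaqMan, Fluidigm array) read-out of ABCC2 mRNA, normalized to three housekeeping genes. Differentiated HepaRG cells were treated 48 h in serum-free induction medium with 8-point half-log series from 100 uM in 0.5% DMSO; curves fitted bidirectionally relative to DMSO.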

Read-out in assay [12]: Broad substrate specificity ATP-binding cassette transporter ABCG2 (Homo sapiens) (UniProt Q9UNQ0)
Briefly: LTEA_HepaRG_ABCG2: Life Technologies and Expression Analysis (LTEA) Assay for ABC Transporter (ABCG2) using HepaRG (AID 2283465). In a few lines: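 ABCG2 transcript was quantified by TaqMan qRT-PCR against three housekeeping genes in HepaRG cells. Cells were treated in duplicate for 48 h across an 8-point half-log series up to 100 uM, with 0.5% DMSO vehicle. Gain or loss versus DMSO was fit.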

Read-out in assay [13]: ATP-citrate lyase (ACLY), ACLY (gene 47)
Briefly: LTEA_HepaRG_ACLY: Life Technologies and Expression Analysis (LTEA) Assay for ATP-citrate lyase (ACLY) using HepaRG (AID 2283466). The procedure, abridged:
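ACLY mRNA quantified by qRT-PCR on Fluidigm arrays against three housekeeping genes, after 48 h chemical treatment of HepaRG cells (top concentration 100 uM, half-log steps, 0.5% DMSO vehicle). Up- or down-regulation fitted relative to DMSO.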

Read-out in assay [14]: Peroxisomal acyl-coenzyme A oxidase 1 (ACOX1) gene, ACOX1 (gene 51)
Description: LTEA_HepaRG_ACOX1: Life Technologies and Expression Analysis (LTEA) Assay for Peroxisomal acyl-coenzyme A oxidase 1 (ACOX1) gene using HepaRG (AID 2283467). In a few lines:
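ACOX1 transcript levels were quantified by TaqMan qRT-PCR against three housekeeping genes after 48 h chemical exposure of differentiated human HepaRG cells. Exposure used eight half-log steps topping at 100 uM, 0.5% DMSO vehicle, in duplicate. Bidirectional curve fits were made relative to DMSO.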

Read-out in assay [15]: Alkaline Phosphatase, Placental (ALPP) gene, ALPP (gene 250)
Briefly: LTEA_HepaRG_ALPP: Life Technologies and Expression Analysis (LTEA) Assay for Alkaline Phosphatase, Placental (ALPP) gene using HepaRG (AID 2283468). The procedure, abridged: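 qRT-PCR readout of ALPP mRNA (Fluidigm TaqMan), normalized to ACTB/GAPDH/POLR2A, after 48 h chemical exposure of HepaRG cells; 8-point half-log series, top 100 uM, 0.5% DMSO vehicle. Bidirectional curve fit versus DMSO baseline.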

Read-out in assay [16]: Bcl-2 (BAD) gene, BAD (gene 572)
Briefly: LTEA_HepaRG_BAD: Life Technologies and Expression Analysis (LTEA) Assay for Bcl-2 (BAD) gene using HepaRG (AID 2283469). In a few lines: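 Read-out: qRT-PCR of BAD mRNA, normalized to three housekeeping genes. Human HepaRG cultures got 48 h chemical exposure in 0.5% DMSO, duplicate eight-point half-log series topping at 100 uM. Gain or loss of signal fitted versus DMSO vehicle.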

Read-out in assay [17]: ABC Transporter (ABCC3), ABCC3 (gene 8714)
Briefly: LTEA_HepaRG_ABCC3: Life Technologies and Expression Analysis (LTEA) Assay for ABC Transporter (ABCC3) using HepaRG (AID 2283462). The procedure, abridged:
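qRT-PCR read-out of ABCC3 transcript, normalized to three housekeeping genes (ACTB, GAPDH, POLR2A), after 48 h chemical exposure of human HepaRG cells. Eight half-log concentrations, highest 100 uM, in 0.5% DMSO; gain or loss fitted relative to DMSO baseline.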

Broad substrate specificity ATP-binding cassette transporter ABCG2 (Homo sapiens), sequence (Q9UNQ0 whole entry, looked up): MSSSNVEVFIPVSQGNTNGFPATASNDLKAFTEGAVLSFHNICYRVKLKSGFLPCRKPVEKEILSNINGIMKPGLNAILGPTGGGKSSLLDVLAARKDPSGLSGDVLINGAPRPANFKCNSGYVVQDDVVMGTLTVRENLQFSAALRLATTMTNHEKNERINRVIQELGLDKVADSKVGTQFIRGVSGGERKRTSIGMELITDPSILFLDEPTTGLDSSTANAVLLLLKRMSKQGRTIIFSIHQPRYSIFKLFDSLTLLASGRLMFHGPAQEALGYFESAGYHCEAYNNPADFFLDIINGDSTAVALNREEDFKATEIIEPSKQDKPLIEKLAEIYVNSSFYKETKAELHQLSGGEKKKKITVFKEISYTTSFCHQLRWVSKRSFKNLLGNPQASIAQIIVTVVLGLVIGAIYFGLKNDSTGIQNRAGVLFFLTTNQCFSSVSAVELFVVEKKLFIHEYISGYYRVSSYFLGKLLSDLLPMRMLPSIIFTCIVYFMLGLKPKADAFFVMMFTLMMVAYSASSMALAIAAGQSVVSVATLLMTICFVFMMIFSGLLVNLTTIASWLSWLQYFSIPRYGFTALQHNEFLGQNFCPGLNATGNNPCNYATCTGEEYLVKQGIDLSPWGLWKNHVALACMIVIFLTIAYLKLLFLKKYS

With `O=C1O[C@H]([C@@H](O)CO)C(O)=C1O`, the molecule was called inactive in assay [1], in assay [2], in [3], in assay [4], in [6] and in assay [7]. In addition, the outcome in [8], in [9], in assay [10], in assay [11], in assay [12] and in [13] was inactive. The molecule was classed as inactive in [14], in assay [15] and in assay [16]. For the same molecule, the AC50 in [5] is 61.8 µM (active).
As for `CCCCCCCCOc1ccc(C(=O)c2ccccc2)c(O)c1`, the molecule was called inactive in [1], in [2], in assay [3], in assay [4], in assay [6] and in assay [7]. Moreover, the outcome in assay [8], in assay [9], in assay [17], in assay [10], in assay [11] and in [12] was inactive. Further, the call in assay [13], in assay [14], in assay [15] and in assay [16] was inactive. The AC50 in [5] is 50 µM (active).
Turning to `Clc1cc(Cl)c2c(c1)N=C1CCCCCN1C2`, the molecule was called inactive in assay [1], in assay [2], in [3], in assay [4], in assay [6] and in assay [7]. Besides, the outcome in [8], in [9], in assay [17], in assay [10], in assay [11] and in assay [12] was inactive. The molecule was classed as inactive in assay [13], in assay [15] and in [16]. The AC50 in assay [5] was 1.61 µM (active).
Turning to `CCN(Cc1cccc(S(=O)(=O)O)c1)c1ccc(C(=C2C=CC(=[N+](CC)Cc3cccc(S(=O)(=O)O)c3)C=C2)c2ccccc2S(=O)(=O)[O-])cc1`, the molecule was called inactive in [1], in assay [2], in [3], in [4], in [6] and in assay [7]. Also, the outcome in assay [8], in [9], in assay [17], in assay [10], in assay [11] and in [12] was inactive. Besides, the result in assay [13], in assay [15] and in [16] was inactive. Besides, the AC50 in assay [5] was 32.2 µM (active).
